This is an account of results in PubChem BioAssay (Tox21).

The structures appear in SMILES notation. Records with an inconclusive call do not appear. Values without a mark were called inactive. Activity calls are given as the source filed them. Calls come from the whole dose curve; as a rule, active = well fitted cell-killing curve with a large enough effect in the repeat runs; inconclusive = weak or mixed curves, or effect the other way; inactive = no such curve, though single readings can be large or run the other way.
% is set by controls: 0 for no effect and ±100 for the full control effect; potency is the fitted concentration of half-maximal effect.

A short description of this assay: qHTS assay to identify small molecule agonists of the estrogen receptor alpha (ER-alpha) signaling pathway in the presence of an antagonist - cell viability counter screen (AID 1259386).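 Note: cells exposed to compounds for 22 h at 37 °C before the viability read; nearly all actives have a fitted effect of over 30% in size.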 Conditions: VM7Luc4E2 viability, CellTiter-Fluor fluorescence, 22 h; series mostly up to 92.4 µM; activity change, negative = cytotoxicity: at the top concentration. The gist of the method:
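In this counter screen, compound effects on VM7Luc4E2 viability were tested in the presence of the antagonist ICI-182,780 at 10.0nM final. Compounds were dosed at 15 concentrations, exposure lasted 22hr, and the CellTiter-Fluor signal was read.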
Turning to `Nc1ccc2cc(S(=O)(=O)O)cc(O)c2c1`, the Potency was 48.3 µM (active).
For the molecule `Cc1cc(NC(=O)C2=C(O)c3ccccc3S(=O)(=O)N2C)no1`, the “activity change, negative = cytotoxicity” value is -3.68% [at 42.5 µM].
On the same count and under the same terms, the result for `CCOC(=O)c1ccc(OC(=O)CCCCCN=C(N)N)cc1` reads 3.08% [at 42.5 µM]; that for `OC[C@H](Cc1cccc(O)c1)[C@H](CO)Cc1cccc(O)c1`, 0.642%.
The same measure, in the same setting: the result for `C[Si](C)(C)C` reads -7.14%.
Consider `C=Cc1ccccn1`, for which the “activity change, negative = cytotoxicity” value was -0.798%.
In the case of `CCc1ccc(C=O)cc1`, the “activity change, negative = cytotoxicity” value is -2.55%.
Same read-out and setting: the result for `C=C(C)C(=O)OCCNC(C)(C)C` reads -0.114%; that for `On1nnc2ccccc21`, 1.32%.
On the same count and under the same terms, the result for `CC1(CO)CN(c2ccccc2)NC1=O` (centres undefined) reads 0.158%; that for `CCC(C)(CCC(C)C)C(=O)O` (centres undefined), 0.11%; that for `CC(=O)c1sc(C)nc1C`, 0.0515%.
Consider `CCCCOCCOC(=O)COc1nc(Cl)c(Cl)cc1Cl`, for which the “activity change, negative = cytotoxicity” value was 3.88%.
On to `Cc1ccccc1N=O`, for which the “activity change, negative = cytotoxicity” value is -3.54%.
Take `Brc1ccc(-c2ccccc2)cc1`: the “activity change, negative = cytotoxicity” value is 2.25%.
Still for that read-out and setting: as for `COc1ccc2nc(SCc3ncc(C)c(OC)c3C)[nH]c2c1`, the figure is -4.18% [at 42.5 µM]; as for `CC1COc2ccccc2N1` (centres undefined), 0.459%; as for `C[Si](C)=O`, 2.9% [at 8.39 µM].
`COc1ccc(Br)c(C)c1`: the “activity change, negative = cytotoxicity” value was 0.799%.
With `CC(=O)c1ccc2c(c1)Cc1ccccc1-2`, the “activity change, negative = cytotoxicity” value was 8.12%.
For the molecule `COc1ccc2c(c1)C(=O)N(CCc1ccc(S(=O)(=O)NC(=O)NC3CCCCC3)cc1)C(=O)C2(C)C`, the “activity change, negative = cytotoxicity” value is 3.54% [at 42.5 µM].
`N[C@@H](CCC(=O)N[C@@H](CS)C(=O)NCC(=O)O)C(=O)O`: the activity change, negative = cytotoxicity was 5.49% [at 19 µM].
Regarding `CC(=O)Nc1cccc(C)c1`, the “activity change, negative = cytotoxicity” value is -7.83%.
As to `FC(F)(F)c1ccccc1-n1ccnc1`, the “activity change, negative = cytotoxicity” value is -0.811% [at 42.5 µM].
Still for that read-out and setting: the result for `COC(=O)C1CC(=O)C(C(=O)OC)CC1=O` (centres undefined) reads 1.85% [at 8.39 µM]; that for `CCCCNc1ccc(C(=O)OCCN(C)C)cc1`, -4.82% [at 42.5 µM]; that for `O=C(O)Cc1cn(-c2ccccc2)nc1-c1ccc(Cl)cc1`, 3.09% [at 42.5 µM].
With `ClCCCl`, the “activity change, negative = cytotoxicity” value was -10.6%.
With `CC1=CCC(C(C)C)=CC1`, the “activity change, negative = cytotoxicity” value was -3.57%.
Consider `O=C(OCC(O)CO)c1ccccc1Nc1ccnc2c(C(F)(F)F)cccc12` (centres undefined), for which the “activity change, negative = cytotoxicity” value is -1.51% [at 42.5 µM].
Still for that read-out and setting: as for `C=C(C)C(=O)OCc1ccccc1`, the figure is -0.0526%; as for `CC(C)CC(C)CC(C)CC(C)COC(=O)c1ccccc1C(=O)OCC(C)CC(C)CC(C)CC(C)C` (centres undefined), -0.12%; as for `CC(C)(C)c1cc(CCC(=O)NN)cc(C(C)(C)C)c1O`, -0.237%.
For `CN=C(NC#N)Nc1ccc(C2=NNC(=O)CC2C)cc1` (centres undefined), the “activity change, negative = cytotoxicity” value is -9.67% [at 42.5 µM].
